Screening data as filed in PubChem BioAssay.
PME-1 inh = PME-1 inhibitors via competitive probe labeling, primary screen, biochemical, fluorescence polarization, FP-Rh probe, HTS; Protein phosphatase methylesterase 1 (Homo sapiens), Q9Y570; recombinant PME-1; inhibition, % at 5.9 µM; 320,000 compounds, 0.53% hits;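 active means inhibition above the campaign mean of all compounds plus 3 SD, cut at about 26% in these data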;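 further: competitive labeling of PME-1 active site by serine hydrolase directed probe; 0% = PME-1 with DMSO and 100% = wells lacking PME-1 enzyme; inhibitors block probe labeling so polarization falls and inhibition rises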
Target sequence (Q9Y570 whole entry, looked up): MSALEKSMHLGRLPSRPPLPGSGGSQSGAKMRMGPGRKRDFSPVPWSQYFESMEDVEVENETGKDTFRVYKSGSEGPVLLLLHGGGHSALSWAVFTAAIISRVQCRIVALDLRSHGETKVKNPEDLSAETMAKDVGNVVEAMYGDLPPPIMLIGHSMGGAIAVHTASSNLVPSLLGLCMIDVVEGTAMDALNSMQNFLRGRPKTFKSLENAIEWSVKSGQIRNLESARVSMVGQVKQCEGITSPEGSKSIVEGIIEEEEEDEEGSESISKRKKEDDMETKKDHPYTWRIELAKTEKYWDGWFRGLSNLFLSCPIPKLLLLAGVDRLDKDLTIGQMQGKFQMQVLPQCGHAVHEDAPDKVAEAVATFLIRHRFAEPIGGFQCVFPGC
Fam108B inh = mouse Fam108B serine hydrolase inhibitors, primary screen, counter-screen for RBBP9 inhibitor project, biochemical, fluorescence polarization | recombinant Fam108B, FP-Rh probe fluorescence polarization | inhibition, % at 9.51 µM | 300,000 compounds, 0.33% hits;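 active means inhibition above the screen mean inhibition plus 3 SD, computed separately per campaign, cut at about 18% in these data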;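 further: inhibitors lower polarization as less probe binds the enzyme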
LYPLA2 inh = LYPLA2 inhibitors, primary screen, counter-screen for PME1 inhibitor project, biochemical, fluorescence polarization, FP-Rh probe ABPP. Acyl-protein thioesterase 2 (Homo sapiens), O95372. recombinant LYPLA2. inhibition, % at 5.9 µM. 320,000 compounds, 0.38% hits;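 active means inhibition above the screen-wide mean plus 3 SD, limit set per campaign, cut at about 26% in these data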;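 further: 0% = LYPLA2 with DMSO and 100% = wells lacking LYPLA2 enzyme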
LYPLA1 counter = LYPLA1 inhibitors, primary screen, counter-screen for PME1 inhibitor project, biochemical, fluorescence polarization, FP-Rh probe ABPP. Acyl-protein thioesterase 1 (Homo sapiens), O75608. recombinant LYPLA1. inhibition, % at 5.9 µM. 320,000 compounds, 0.16% hits. AID 2174, 2009;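 active means inhibition above the mean of all tested compounds plus 3 SD, set per campaign, cut at about 14% in these data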;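 further: inhibitors block serine hydrolase probe labeling of LYPLA1 so polarization falls; 0% = enzyme with DMSO and 100% = wells lacking LYPLA1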
Target sequence (O75608 whole entry, looked up): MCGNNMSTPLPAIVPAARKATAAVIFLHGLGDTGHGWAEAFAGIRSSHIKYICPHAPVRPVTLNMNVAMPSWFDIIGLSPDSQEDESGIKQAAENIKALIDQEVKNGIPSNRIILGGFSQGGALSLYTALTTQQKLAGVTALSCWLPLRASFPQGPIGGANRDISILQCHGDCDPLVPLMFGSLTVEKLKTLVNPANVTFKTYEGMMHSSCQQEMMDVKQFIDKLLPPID
PAD4 inh = human PAD4 inhibitors, primary screen, biochemical, fluorescence polarization, 1536-well format. recombinant PAD4, RCA probe fluorescence polarization. 330,000 compounds, 0.41% hits. Protein-arginine deiminase type-4 (Homo sapiens), Q9UM07. AID 485272, 2010. inhibition, % at 6.36 µM;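 active means percent inhibition above a cutoff equal to the mean of all tested compounds plus 3 SD, cut at about 15% in these data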;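 further: 0% = PAD4 with RCA probe and DMSO and 100% = probe without PAD4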
GSTO1 counter = inhibitors of recombinant GSTO1, primary screen, counter-screen for RBBP9 inhibitor project, biochemical, fluorescence polarization | 300,000 compounds, 1.1% hits | AID 1974, 2009 | activity-based probe fluorescence polarization | Glutathione S-transferase omega-1 (Homo sapiens), P78417 | inhibition, % at 5.96 µM;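 active means inhibition above the campaign mean inhibition plus 3 SD, cut at about 35% in these data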;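 further: 0% = GSTO1-1 with DMSO and 100% = wells lacking GSTO1-1 enzyme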
LYPLA2 conf = LYPLA2 inhibitors, retest, confirmation, counter-screen for PME1 inhibitor project, biochemical, fluorescence polarization, FP-Rh probe ABPP; shares compounds with LYPLA2 inh; recombinant LYPLA2; inhibition, % at 5.9 µM; 1,100 compounds, 72% hits;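 active means mean inhibition across replicates above the hit cutoff set in the primary screen, cut at about 26% in these data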;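 further: blocked labeling of the enzyme by serine hydrolase FP-Rh probe lowers polarization; 0% = enzyme with DMSO and 100% = wells lacking LYPLA2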
LYPLA2 ABPP = LYPLA2 inhibitors in proteome, late-stage follow-up, gel-based competitive ABPP, fluorescence, assay provider. shares compounds with LYPLA2 inh. rhLYPLA2 in mouse brain proteome, gel ABPP FP-Rh. inhibition, % at 20 µM. 150 compounds, 30% hits. AID 652029, 2013;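 active means inhibition of LYPLA2 enzyme probe labeling above about 50%, limit read from the data; inactive means inhibition below that limit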;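 further: loss of FP-Rh probe labeling of the LYPLA2 gel band measured as band density; 0% = DMSO only control band and 100% = blank gel background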
Active calls of the source: *. In the library only some 1.8% were active in any assay of this set; here they are far more common.

How did CC(C)(C)c1cc(NC(=O)c2cccc(S(=O)(=O)N3CCOCC3)c2)no1 do in these assays?
PME-1 inh: -2; Fam108B inh: 4; LYPLA2 inh: 1; LYPLA1 counter: 0; PAD4 inh: 2; GSTO1 counter: 5

How did CC(=O)c1ccc(N2CCN(c3ccc(S(=O)(=O)NCCCN(C)C)cc3[N+](=O)[O-])CC2)cc1 do in these assays?
PME-1 inh: -5; Fam108B inh: -3; LYPLA2 inh: 26*; LYPLA1 counter: 10; PAD4 inh: -3; GSTO1 counter: -1; LYPLA2 conf: 19

What do the screens show for `O=C(c1ccncc1)N1CCCC(N2CCN(c3cccc(C(F)(F)F)c3)CC2)C1` (stereo not given)?
PME-1 inh: 4; Fam108B inh: 0; LYPLA2 inh: 26*; LYPLA1 counter: -2; PAD4 inh: 0; GSTO1 counter: 3; LYPLA2 conf: 43*

Results for O=c1oc(-c2ccccc2F)nc2c1cnn2-c1ccccc1 ?
PME-1 inh: 0; Fam108B inh: 15; LYPLA2 inh: -2; LYPLA1 counter: -1; PAD4 inh: -4; GSTO1 counter: -1

What do the screens show for `NC(=O)c1ccc(Oc2ccc3c(c2)CCC3)c([N+](=O)[O-])c1`?
PME-1 inh: 17; Fam108B inh: -1; LYPLA2 inh: 30*; LYPLA1 counter: -2; PAD4 inh: -7; GSTO1 counter: 2; LYPLA2 conf: 29*

How did COc1ccc(/C=C2\SC(=O)N(CC(=O)Nc3ccc(F)cc3)C2=O)cc1O do in these assays?
PME-1 inh: -6; Fam108B inh: -6; LYPLA2 inh: 49*; LYPLA1 counter: -14; PAD4 inh: 8; GSTO1 counter: -7; LYPLA2 conf: 54*; LYPLA2 ABPP: 50*

How did O=C(Nc1ccccc1)C1CCN(C(=O)c2ccc([N+](=O)[O-])cc2)CC1 do in these assays?
PME-1 inh: 3; Fam108B inh: 4; LYPLA2 inh: 0; LYPLA1 counter: -3; PAD4 inh: -3; GSTO1 counter: 5

Results for CSCCC1NC(=O)N(CC(=O)N2N=C(c3ccc(Cl)cc3)CC2c2ccco2)C1=O (stereo not given) ?
PME-1 inh: -5; Fam108B inh: -8; LYPLA2 inh: 41*; LYPLA1 counter: 0; PAD4 inh: -3; GSTO1 counter: 6; LYPLA2 conf: 37*

What do the screens show for `CCCc1cc(=O)oc2cc(OCC(=O)NCCCN3CCOCC3)ccc12`?
PME-1 inh: 0; Fam108B inh: 2; LYPLA2 inh: -1; LYPLA1 counter: -1; PAD4 inh: -5; GSTO1 counter: 0

How did O=S(=O)(c1ccc(NC(=S)N2CCN(c3ccccc3F)CC2)cc1)N1CCOCC1 do in these assays?
PME-1 inh: 5; Fam108B inh: 1; LYPLA2 inh: 38*; LYPLA1 counter: 0; PAD4 inh: 4; GSTO1 counter: -4; LYPLA2 conf: 30*

What do the screens show for `O=C(Nc1ccccc1F)c1ccco1`?
PME-1 inh: -5; Fam108B inh: -3; LYPLA2 inh: -3; LYPLA1 counter: -4; PAD4 inh: -3; GSTO1 counter: -1

How did CCNC(=O)c1cc(S(=O)(=O)N2CCSCC2)ccc1OC do in these assays?
PME-1 inh: -6; Fam108B inh: 3; LYPLA2 inh: 4; LYPLA1 counter: 6; PAD4 inh: 0; GSTO1 counter: 4

How did C=CC[C@H](CC(=O)N(CCO)Cc1ccccc1)C(=O)NCCOC(=O)[C@@H](CC=C)CC(=O)OC(C)(C)C do in these assays?
PAD4 inh: 4

How did COc1ccccc1NC(=O)CSc1nc2nccnc2c(=O)n1Cc1cccs1 do in these assays?
PME-1 inh: 11; Fam108B inh: 4; LYPLA2 inh: 27*; LYPLA1 counter: -3; PAD4 inh: 5; GSTO1 counter: 11; LYPLA2 conf: -4

Results for CCOC(=O)c1c(NC(=O)CN2C(=O)NC(C)(c3ccc(Cl)cc3)C2=O)sc(C(=O)NC)c1C (stereo not given) ?
PME-1 inh: 12; Fam108B inh: 0; LYPLA2 inh: 41*; LYPLA1 counter: 5; PAD4 inh: 0; GSTO1 counter: -2; LYPLA2 conf: 34*

What do the screens show for `C=Cc1ccc(N=Cc2c(O)ccc3ccccc23)cc1`?
PME-1 inh: 2; Fam108B inh: 5; LYPLA2 inh: -5; LYPLA1 counter: 2; PAD4 inh: -14; GSTO1 counter: 30

How did N#Cc1ccc(CN2CCN(C(=O)Cn3nc(C(N)=O)c4ccccc4c3=O)CC2)cc1 do in these assays?
PME-1 inh: -1; Fam108B inh: -2; LYPLA2 inh: 29*; LYPLA1 counter: 0; PAD4 inh: 8; GSTO1 counter: 0; LYPLA2 conf: 14

What do the screens show for `Cc1cc2c(cc1S(=O)(=O)Nc1cccc(C)c1C)n(C)c(=O)c(=O)n2C`?
PME-1 inh: 8; Fam108B inh: 1; LYPLA2 inh: -5; LYPLA1 counter: 4; PAD4 inh: -8; GSTO1 counter: 4

Results for CC(C)C(NC(=O)c1ccco1)C(=O)NC1CCCCCC1 (stereo not given) ?
PME-1 inh: 7; Fam108B inh: -4; LYPLA2 inh: 3; LYPLA1 counter: 0; PAD4 inh: -6; GSTO1 counter: 2

Results for CCN1CCN(C2=C(NS(=O)(=O)c3ccc(C)cc3)C(=O)c3ccccc3C2=O)CC1 ?
PME-1 inh: 5; Fam108B inh: 0; LYPLA2 inh: 4; LYPLA1 counter: 6; PAD4 inh: -13; GSTO1 counter: 30

What do the screens show for `CC1(C)Cc2nc3scc(NC(=O)c4ccccc4)c3cc2CO1`?
PME-1 inh: -3; Fam108B inh: -1; LYPLA2 inh: -1; LYPLA1 counter: -3; PAD4 inh: 3; GSTO1 counter: 2

What do the screens show for `N#CC1=C(N)C(C#N)(C#N)[C@H](c2cccnc2)[C@H]2CN(C(=O)OCc3ccccc3)CC=C12`?
PME-1 inh: 25; Fam108B inh: -1; LYPLA2 inh: -2; LYPLA1 counter: -3; PAD4 inh: 3; GSTO1 counter: 21

How did Cc1ccc(Oc2ccc3c(c2)C(=O)N(c2ccc(S(=O)(=O)Nc4nccs4)cc2)C3=O)cc1 do in these assays?
PME-1 inh: 5; Fam108B inh: 3; LYPLA2 inh: 63*; LYPLA1 counter: -5; PAD4 inh: -3; GSTO1 counter: -5; LYPLA2 conf: 54*; LYPLA2 ABPP: 53*
